Results on three compounds are retold here after ChEMBL document CHEMBL1961873, “Compounds: GSK PKIS; Assays: Nanosyn kinase panel” (2012).

Test [1] addresses T1, Serine/threonine-protein kinase D2 (Homo sapiens) (UniProt Q9BZL6).
T1 sequence (whole entry): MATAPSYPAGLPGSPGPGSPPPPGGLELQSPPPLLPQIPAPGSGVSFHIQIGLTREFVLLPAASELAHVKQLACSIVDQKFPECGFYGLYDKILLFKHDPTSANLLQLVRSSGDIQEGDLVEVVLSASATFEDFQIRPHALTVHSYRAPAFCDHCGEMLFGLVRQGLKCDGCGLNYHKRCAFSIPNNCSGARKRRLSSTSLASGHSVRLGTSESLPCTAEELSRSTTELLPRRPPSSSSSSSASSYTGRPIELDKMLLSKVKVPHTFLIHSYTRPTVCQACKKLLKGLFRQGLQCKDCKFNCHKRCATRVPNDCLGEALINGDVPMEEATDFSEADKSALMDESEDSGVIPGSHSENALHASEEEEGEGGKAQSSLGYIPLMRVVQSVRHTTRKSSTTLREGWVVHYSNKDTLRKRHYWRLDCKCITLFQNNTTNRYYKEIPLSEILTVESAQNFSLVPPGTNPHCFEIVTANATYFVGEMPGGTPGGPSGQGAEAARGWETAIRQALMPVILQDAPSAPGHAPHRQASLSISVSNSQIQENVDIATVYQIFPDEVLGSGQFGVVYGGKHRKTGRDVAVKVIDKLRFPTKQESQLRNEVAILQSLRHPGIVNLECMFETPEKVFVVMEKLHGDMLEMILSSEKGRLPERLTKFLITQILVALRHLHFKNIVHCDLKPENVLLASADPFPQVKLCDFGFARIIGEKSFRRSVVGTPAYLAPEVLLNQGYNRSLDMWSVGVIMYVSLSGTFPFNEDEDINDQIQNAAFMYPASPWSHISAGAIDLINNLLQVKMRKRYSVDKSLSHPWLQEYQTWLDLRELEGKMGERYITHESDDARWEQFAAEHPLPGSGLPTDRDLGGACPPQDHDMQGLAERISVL
The note with it: at 1 µM.

In test [2] the target is T2, Serine/threonine-protein kinase D3 (Homo sapiens) (UniProt O94806).
T2 sequence (whole entry): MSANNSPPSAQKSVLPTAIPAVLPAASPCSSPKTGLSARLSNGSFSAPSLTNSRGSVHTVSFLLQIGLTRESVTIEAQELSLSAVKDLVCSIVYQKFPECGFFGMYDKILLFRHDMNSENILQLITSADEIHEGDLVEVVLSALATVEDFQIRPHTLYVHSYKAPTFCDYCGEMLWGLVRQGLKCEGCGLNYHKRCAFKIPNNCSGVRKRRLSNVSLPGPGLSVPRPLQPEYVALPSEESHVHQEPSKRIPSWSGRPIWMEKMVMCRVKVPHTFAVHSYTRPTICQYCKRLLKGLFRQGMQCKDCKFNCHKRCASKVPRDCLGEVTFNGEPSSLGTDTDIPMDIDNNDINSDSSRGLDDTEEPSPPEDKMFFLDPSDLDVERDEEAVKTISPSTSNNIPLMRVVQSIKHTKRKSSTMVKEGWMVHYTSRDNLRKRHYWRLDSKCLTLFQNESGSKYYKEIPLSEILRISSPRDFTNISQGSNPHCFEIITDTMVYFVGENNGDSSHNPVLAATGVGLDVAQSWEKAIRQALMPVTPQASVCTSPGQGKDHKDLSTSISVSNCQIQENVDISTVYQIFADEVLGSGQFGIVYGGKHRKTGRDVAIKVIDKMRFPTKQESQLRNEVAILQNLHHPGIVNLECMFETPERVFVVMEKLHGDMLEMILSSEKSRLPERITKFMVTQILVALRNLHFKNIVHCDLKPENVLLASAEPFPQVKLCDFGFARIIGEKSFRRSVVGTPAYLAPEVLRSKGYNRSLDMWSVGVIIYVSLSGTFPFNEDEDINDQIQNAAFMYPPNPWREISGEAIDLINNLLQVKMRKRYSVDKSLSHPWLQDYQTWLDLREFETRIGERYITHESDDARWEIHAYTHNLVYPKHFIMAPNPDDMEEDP
The note with it: at 0.1 µM.

For test [3], the target named is T2, Serine/threonine-protein kinase D3 (Homo sapiens). The note with it: at 1 µM.
For test [4], the target named is T3, cGMP-dependent protein kinase 1 (Homo sapiens) (UniProt Q13976).
T3 sequence (whole entry): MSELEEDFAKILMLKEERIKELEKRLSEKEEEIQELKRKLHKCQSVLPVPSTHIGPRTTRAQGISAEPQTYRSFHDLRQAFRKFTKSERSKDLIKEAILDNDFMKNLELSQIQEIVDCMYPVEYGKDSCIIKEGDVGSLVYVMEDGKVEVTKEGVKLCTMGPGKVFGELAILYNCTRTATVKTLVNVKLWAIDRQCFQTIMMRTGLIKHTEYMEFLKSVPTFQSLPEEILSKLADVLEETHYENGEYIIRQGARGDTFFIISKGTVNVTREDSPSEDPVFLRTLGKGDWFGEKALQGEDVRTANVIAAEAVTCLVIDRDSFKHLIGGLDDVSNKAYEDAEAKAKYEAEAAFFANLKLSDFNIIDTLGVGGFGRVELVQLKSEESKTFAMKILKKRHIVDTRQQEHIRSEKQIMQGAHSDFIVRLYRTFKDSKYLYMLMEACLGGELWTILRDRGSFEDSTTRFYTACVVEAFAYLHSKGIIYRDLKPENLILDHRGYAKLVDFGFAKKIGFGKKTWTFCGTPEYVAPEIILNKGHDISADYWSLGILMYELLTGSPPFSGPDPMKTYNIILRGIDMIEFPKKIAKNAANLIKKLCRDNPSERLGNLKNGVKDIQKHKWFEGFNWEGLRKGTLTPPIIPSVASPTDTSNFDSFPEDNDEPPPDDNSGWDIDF
The note with it: at 0.1 µM.

Test [5] addresses T3, cGMP-dependent protein kinase 1 (Homo sapiens). The note with it: at 1 µM.
The target in test [6] is T4, cGMP-dependent protein kinase 2 (Homo sapiens) (UniProt Q13237).
T4 sequence (whole entry): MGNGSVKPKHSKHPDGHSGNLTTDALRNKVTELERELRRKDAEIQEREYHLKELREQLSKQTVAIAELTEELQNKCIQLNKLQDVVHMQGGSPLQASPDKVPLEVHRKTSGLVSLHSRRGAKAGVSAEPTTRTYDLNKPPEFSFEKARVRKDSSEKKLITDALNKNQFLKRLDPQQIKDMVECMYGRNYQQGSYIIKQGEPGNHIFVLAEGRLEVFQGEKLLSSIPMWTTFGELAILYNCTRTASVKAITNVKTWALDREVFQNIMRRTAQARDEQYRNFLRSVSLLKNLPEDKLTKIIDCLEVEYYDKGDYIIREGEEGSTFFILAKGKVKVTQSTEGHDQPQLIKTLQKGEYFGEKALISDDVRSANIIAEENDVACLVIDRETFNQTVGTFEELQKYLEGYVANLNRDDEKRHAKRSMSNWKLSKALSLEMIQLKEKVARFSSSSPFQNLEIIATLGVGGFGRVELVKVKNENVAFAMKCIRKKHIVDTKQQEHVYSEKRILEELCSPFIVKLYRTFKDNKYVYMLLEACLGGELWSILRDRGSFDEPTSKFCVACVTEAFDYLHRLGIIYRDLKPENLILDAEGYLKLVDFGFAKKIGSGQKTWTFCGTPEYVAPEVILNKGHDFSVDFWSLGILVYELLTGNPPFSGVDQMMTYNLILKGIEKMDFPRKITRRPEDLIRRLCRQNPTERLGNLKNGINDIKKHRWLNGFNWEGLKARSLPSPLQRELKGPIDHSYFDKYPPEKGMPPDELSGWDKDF
The note with it: at 0.1 µM.

Test [7] addresses T4, cGMP-dependent protein kinase 2 (Homo sapiens). The note with it: at 1 µM.
For test [8], the target named is T5, cAMP-dependent protein kinase catalytic subunit PRKX (Homo sapiens) (UniProt P51817).
T5 sequence (whole entry): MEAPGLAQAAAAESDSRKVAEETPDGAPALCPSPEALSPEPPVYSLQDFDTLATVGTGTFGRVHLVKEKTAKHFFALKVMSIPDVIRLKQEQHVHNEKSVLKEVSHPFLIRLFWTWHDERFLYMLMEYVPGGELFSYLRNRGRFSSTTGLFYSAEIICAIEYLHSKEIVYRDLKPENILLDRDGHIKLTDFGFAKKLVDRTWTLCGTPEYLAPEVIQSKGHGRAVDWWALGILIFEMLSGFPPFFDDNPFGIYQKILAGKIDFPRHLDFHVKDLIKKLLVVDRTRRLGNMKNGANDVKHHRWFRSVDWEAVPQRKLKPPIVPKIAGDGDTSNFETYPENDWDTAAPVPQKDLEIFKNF
The following applies: at 0.1 µM.

In test [9] the target is T5, cAMP-dependent protein kinase catalytic subunit PRKX (Homo sapiens). The note with it: at 1 µM.
Test [10] has as its target Rho-associated protein kinase 1 (Homo sapiens) (UniProt Q13464). The note with it: at 0.1 µM.
Test [11] shares this target. The note with it: at 1 µM.
Test [12] has as its target Rho-associated protein kinase 2 (Homo sapiens) (UniProt O75116). The note with it: at 0.1 µM.
Test [13] shares this target. The note with it: at 1 µM.
Test [14] deals with Ribosomal protein S6 kinase alpha-1 (Homo sapiens) (UniProt Q15418). The following applies: at 0.1 µM.
For test [15] the target is unchanged. The note with it: at 1 µM.
Test [16] concerns the target Ribosomal protein S6 kinase alpha-3 (Homo sapiens) (UniProt P51812). The following applies: at 0.1 µM.
The target is the same in test [17]. The note with it: at 1 µM.
In test [18] the target is Ribosomal protein S6 kinase alpha-2 (Homo sapiens) (UniProt Q15349). The note with it: at 0.1 µM.
The target is the same in test [19]. The note with it: at 1 µM.
In test [20] the target is Ribosomal protein S6 kinase alpha-6 (Homo sapiens) (UniProt Q9UK32). The note with it: at 0.1 µM.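 Note: reported value is the mean inhibition of RSK4, from the GSK PKIS kinase inhibitor screen.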

SMILES strings stand for the structures.

Sequence of Ribosomal protein S6 kinase alpha-2 (Homo sapiens) (Q15349 whole entry): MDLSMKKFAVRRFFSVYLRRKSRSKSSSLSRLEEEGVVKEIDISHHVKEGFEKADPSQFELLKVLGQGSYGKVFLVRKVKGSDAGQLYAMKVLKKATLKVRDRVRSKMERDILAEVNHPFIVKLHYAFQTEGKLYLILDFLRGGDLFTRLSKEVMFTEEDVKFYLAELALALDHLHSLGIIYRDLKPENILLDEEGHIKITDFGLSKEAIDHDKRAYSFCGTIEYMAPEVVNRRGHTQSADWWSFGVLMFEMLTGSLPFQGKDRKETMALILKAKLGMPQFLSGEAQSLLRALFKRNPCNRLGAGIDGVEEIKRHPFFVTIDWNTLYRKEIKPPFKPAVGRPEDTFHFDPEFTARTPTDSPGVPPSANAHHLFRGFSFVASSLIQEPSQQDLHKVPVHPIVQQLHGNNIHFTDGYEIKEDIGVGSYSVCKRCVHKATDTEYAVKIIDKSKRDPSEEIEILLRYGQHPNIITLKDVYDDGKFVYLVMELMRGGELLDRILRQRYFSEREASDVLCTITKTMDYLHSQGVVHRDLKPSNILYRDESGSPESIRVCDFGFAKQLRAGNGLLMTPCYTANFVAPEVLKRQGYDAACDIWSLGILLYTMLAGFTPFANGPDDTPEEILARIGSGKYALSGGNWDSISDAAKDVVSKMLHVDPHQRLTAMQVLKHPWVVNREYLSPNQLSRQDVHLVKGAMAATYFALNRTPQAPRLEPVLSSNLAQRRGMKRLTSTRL
Sequence of Ribosomal protein S6 kinase alpha-6 (Homo sapiens) (Q9UK32 whole entry): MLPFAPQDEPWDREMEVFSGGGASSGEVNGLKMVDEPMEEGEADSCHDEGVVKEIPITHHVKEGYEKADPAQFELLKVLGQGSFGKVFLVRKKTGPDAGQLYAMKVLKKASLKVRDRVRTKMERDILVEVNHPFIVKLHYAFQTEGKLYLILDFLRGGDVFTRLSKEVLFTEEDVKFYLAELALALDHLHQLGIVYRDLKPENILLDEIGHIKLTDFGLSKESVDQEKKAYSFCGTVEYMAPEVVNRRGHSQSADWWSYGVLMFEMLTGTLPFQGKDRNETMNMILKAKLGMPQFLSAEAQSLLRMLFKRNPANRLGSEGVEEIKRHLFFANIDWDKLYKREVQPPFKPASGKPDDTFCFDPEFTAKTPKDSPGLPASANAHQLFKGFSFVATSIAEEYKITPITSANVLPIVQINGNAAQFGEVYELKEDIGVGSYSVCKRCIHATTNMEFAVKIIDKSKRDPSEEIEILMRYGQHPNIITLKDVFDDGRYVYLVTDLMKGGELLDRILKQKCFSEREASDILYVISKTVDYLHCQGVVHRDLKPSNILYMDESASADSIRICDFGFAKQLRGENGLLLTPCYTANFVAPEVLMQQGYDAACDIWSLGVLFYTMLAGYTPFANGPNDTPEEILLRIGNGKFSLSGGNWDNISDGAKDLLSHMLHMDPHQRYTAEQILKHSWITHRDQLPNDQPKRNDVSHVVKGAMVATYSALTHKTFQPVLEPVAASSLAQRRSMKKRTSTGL
Sequence of Rho-associated protein kinase 1 (Homo sapiens) (Q13464 2-1354 limits assumed): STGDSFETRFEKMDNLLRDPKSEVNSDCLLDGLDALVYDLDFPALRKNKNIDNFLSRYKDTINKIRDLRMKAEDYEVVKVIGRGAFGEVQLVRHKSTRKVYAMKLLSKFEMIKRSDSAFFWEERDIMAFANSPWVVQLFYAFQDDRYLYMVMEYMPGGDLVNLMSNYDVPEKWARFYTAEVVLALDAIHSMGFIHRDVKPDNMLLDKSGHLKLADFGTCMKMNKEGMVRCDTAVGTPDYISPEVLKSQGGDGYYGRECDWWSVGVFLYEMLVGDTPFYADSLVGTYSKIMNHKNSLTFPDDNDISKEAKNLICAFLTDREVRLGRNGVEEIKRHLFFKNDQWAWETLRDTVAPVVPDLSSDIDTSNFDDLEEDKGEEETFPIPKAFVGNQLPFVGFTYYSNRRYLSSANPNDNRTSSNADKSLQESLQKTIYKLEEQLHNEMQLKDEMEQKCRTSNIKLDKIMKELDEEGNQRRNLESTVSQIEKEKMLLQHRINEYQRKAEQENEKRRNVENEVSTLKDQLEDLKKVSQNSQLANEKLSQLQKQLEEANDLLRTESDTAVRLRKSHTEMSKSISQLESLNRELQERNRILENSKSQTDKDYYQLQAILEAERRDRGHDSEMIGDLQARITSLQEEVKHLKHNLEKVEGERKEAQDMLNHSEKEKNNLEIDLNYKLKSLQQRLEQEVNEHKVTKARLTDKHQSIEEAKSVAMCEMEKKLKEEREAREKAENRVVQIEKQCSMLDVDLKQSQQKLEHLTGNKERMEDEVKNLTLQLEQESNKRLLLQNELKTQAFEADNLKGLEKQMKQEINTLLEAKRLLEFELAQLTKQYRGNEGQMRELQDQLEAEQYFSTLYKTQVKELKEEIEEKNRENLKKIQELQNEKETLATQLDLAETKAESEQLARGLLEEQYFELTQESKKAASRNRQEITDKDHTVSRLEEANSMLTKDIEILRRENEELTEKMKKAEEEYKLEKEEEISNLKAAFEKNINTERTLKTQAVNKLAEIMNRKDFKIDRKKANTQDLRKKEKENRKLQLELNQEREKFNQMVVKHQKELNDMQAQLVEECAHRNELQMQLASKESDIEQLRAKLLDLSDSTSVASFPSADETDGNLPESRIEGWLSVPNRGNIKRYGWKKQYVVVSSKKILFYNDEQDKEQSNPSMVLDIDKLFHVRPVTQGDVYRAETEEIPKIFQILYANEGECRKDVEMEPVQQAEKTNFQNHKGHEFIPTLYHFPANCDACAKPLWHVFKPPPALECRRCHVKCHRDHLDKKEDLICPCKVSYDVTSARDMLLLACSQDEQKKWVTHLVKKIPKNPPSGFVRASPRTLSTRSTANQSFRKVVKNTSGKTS
Sequence of Rho-associated protein kinase 2 (Homo sapiens) (O75116 whole entry, looked up): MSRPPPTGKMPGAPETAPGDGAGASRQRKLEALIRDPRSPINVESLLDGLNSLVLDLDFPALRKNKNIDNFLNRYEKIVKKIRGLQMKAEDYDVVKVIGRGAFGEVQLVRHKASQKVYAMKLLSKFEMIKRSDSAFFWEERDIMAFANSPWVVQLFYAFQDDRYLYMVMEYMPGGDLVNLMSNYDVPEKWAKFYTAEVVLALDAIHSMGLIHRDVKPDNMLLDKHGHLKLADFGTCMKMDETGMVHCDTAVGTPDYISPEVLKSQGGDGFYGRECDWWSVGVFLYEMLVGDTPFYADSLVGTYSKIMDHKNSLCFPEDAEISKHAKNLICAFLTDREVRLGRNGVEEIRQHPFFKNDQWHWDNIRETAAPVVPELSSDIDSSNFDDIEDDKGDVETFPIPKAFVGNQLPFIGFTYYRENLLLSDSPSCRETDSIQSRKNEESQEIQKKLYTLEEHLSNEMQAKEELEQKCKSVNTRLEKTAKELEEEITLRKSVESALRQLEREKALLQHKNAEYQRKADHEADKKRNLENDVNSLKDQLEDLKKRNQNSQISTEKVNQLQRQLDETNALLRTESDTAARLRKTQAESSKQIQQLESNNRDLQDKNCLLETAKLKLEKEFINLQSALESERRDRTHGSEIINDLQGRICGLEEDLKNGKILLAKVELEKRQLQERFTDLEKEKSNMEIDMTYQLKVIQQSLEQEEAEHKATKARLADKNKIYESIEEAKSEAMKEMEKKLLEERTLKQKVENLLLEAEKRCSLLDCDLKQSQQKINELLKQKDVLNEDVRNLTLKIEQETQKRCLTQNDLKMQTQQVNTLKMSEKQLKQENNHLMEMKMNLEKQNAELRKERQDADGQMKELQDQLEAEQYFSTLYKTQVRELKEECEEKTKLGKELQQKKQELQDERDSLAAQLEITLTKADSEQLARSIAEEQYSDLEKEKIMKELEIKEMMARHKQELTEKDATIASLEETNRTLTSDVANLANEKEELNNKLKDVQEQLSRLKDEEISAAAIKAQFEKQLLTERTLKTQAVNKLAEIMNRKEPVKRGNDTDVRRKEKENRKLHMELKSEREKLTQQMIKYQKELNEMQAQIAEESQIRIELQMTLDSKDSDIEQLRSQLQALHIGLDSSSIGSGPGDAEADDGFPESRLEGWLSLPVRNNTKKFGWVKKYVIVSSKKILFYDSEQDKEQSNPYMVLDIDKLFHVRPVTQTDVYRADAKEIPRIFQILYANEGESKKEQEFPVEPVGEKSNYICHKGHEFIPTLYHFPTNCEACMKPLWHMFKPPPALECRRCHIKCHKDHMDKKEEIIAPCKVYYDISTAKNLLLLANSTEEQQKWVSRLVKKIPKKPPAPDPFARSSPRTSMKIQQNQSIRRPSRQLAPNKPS
Sequence of Ribosomal protein S6 kinase alpha-3 (Homo sapiens) (P51812 whole entry): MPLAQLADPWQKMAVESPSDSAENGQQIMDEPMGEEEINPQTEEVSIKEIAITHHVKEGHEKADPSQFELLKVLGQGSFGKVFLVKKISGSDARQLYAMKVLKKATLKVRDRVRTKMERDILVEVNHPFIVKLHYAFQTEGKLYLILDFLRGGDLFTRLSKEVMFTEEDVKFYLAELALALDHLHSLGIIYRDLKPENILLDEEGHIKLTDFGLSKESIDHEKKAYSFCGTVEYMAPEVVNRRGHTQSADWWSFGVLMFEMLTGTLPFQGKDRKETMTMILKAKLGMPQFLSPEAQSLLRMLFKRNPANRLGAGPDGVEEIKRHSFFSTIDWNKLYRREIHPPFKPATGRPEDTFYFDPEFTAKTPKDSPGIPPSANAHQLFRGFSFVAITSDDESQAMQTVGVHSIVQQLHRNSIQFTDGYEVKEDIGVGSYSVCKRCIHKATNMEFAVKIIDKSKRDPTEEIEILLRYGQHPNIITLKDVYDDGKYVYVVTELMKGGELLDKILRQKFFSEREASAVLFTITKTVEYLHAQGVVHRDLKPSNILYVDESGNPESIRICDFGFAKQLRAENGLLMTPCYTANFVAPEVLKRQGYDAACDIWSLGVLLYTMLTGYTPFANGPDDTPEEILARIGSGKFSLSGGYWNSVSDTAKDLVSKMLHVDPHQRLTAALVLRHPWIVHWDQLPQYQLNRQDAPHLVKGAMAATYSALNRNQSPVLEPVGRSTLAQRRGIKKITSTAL

As to `CS(=O)(=O)CCNCc1ccc(-c2ccc3ncnc(Nc4ccc(OCc5ccccc5)c(Cl)c4)c3c2)o1`, the inhibition (as a rule, the change of the read-out against control, counted positive when it falls) in test [1] was -0.61%; in test [2] it was -0.81%; in test [3] it was -0.48%; in test [4], 1.06%; in [5], 2%; in test [6] it was 0.55%. Further, the inhibition was 1.26% in test [7]; 0.78% in test [8]; 0.52% in test [9]; 1.32% in test [10]; 3.86% in [11]; 1.28% in [12]. Also, the inhibition in test [13] was 5.61%; in test [14], 0.36%; in [15] it was 2.7%; in test [16], -1.21%; in test [17], 1.51%; in test [18] it was 1.08%. Besides, the results for the inhibition in [19] and in test [20] were 2.7% and -0.67%, respectively.
Consider `CC(=O)Nc1cccc(C#Cc2cncnc2Nc2ccc(OCc3cccc(F)c3)c(Cl)c2)n1`, for which the inhibition was -0.67% in [1]; -1.15% in test [2]; -1.81% in [3]; 2.8% in [4]; 3.25% in [5]; 3.49% in [6]. Moreover, the inhibition in test [7] was found to be 6.99%; in [8], 1.81%; in test [9] it was 5.08%; in [10] it was 1.28%; in [11], 1.22%; in [12], 3.13%. The inhibition in test [13] was 6.65%; in test [14], 3.35%; in test [15], 5.09%; in [16], 1.72%; in [17], 4.03%; in test [18], -1.11%. The inhibition in [19] is 0.12%; in [20], 0.1%.
As to `COC(=O)Nc1nc2cc(Oc3cccc(NC(=O)Nc4cc(C(F)(F)F)ccc4F)c3)ccc2[nH]1`, the inhibition amounted to 1.8% in [1]; 0.2% in test [2]; 2.71% in [3]; 2.33% in test [4]; 2.11% in [5]; 1.2% in test [6]. Also, the inhibition in test [7] is 6.47%; in [8], 0.81%; in test [9], 2.2%; in [10], -0.55%; in test [11] it was 0.94%; in test [12], -1.5%. The inhibition in test [13] is -0.89%; in test [14] it was 0.53%; in test [15], 0.21%; in test [16] it was 0.36%; in test [17], 1.19%; in test [18], -0.64%. Besides, the results for the inhibition in [19] and in [20] were 2% and -0.63%, respectively.
